The assay deals with T1, TALE2-NN (CACNA1C site 2 activator) (Xanthomonas (engineered), UniProt P14727 SEQ:1-983).
T1 chain: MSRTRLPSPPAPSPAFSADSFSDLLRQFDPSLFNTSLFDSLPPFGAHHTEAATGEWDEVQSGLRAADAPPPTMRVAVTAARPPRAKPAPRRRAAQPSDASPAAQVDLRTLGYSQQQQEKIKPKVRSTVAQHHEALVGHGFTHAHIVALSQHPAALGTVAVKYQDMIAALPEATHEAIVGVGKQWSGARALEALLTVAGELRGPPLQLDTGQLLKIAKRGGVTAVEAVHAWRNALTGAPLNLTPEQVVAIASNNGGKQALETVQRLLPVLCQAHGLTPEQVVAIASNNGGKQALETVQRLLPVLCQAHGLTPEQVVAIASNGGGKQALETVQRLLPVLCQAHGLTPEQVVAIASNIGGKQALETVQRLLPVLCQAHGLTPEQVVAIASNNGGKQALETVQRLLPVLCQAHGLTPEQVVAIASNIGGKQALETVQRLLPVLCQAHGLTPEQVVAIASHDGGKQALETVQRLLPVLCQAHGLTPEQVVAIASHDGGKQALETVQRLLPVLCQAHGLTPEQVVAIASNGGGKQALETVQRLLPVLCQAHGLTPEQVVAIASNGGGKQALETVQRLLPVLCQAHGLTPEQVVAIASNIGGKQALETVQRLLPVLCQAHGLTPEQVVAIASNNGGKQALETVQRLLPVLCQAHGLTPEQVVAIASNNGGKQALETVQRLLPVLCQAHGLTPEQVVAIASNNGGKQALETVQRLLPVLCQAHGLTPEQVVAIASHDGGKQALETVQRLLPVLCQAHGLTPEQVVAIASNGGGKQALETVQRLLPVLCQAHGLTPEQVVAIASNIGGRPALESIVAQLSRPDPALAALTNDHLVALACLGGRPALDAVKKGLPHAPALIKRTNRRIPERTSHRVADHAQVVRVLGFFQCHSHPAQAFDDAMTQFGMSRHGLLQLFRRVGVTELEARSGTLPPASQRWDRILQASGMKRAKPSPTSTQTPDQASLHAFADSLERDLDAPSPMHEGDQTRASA
The assay can be described thus: cell_activity; luciferase reporter. Particulars: tags: VP64, 2A-GFP; dsDNA, one strand shown. On the procedure: TALEs using NN, NK, NH, and HN as the G-targeting RVD were synthesized to target two distinct 18 bp target sites in the human CACNA1C locus. Changes in mRNA are measured using qRT-PCR as described previously. VP64, VP64 transcription activation domain. All results are collected from three independent experiments in HEK 293FT cells. Error bars indicate s.e.m.; n=3. FIG. 19(b) discloses SEQ ID NOS 63 and 62, respectively, in order of appearance.
To determine whether NH and HN are suitable replacements for NN as the G-specific RVD, specificity and activity strength of NN, NK, NH, and HN were directly compared. Two 18 bp targets within the CACNA1C locus in the human genome were chosen and four TALEs for each target were constructed, using NN, NK, NH, or HN as the G-targeting RVD (FIG. 19a). […] For each CACNA1C target site, four luciferase reporters were constructed: wild type genomic target, and wild type target with 2, 4, or all guanines mutated into adenines (FIG. 19a, G-to-A reporters), and compared the activity of each TALE using these reporters (FIG. 19a). […] Thus, focus was placed on the RVDs NN, NK, and NH in subsequent experiments to assess their usefulness in modulating transcription at endogenous human genome targets.
Background: A reporter such as luciferase makes a cellular process visible.
TAATAGACCTTAGGGCTA: the binding signal was 21.8 % reduction vs wild-type site.

The values above are taken from US20140271602, “NUCLEOTIDE-SPECIFIC RECOGNITION SEQUENCES FOR DESIGNER TAL EFFECTORS” (THE BROAD INSTITUTE INC., published 2014).
